Assay [1] has as its system Human papillomavirus type 1a protein E7 (residues 44-93). The assay can be described thus: HPV1a E7 fragment binders on microarrays, primary screen, biochemical, small-molecule microarray, residues 44-93, 635 nm fluorescence (AID 1108).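 Also: E7 fragment applied at 1 µg/mL in TBST for 1 h at 4 C; score combines spot fluorescence with its signal to noise ratio.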 As to conditions: small-molecule microarray binding, fluorescence 635 nm; higher = more signal.
A short description of assay [2]: modulators of HCV replicon luciferase signal, primary screen, HCV replication inhibitor project, Huh7 cells, luciferase reporter (AID 1109).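 Also: huh7 hepatoma cells harbouring a luciferase neomycin HCV replicon reporter; luciferase luminescence as measure of HCV replicon replication; test concentration not given here.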 The note with it: 48 h, higher = more signal.
For assay [3], the target named is Left-right determination factor 2 (Homo sapiens) (UniProt O00292). The assay can be described thus: LEFTY2 binders on small-molecule microarrays, primary screen, biochemical, small-molecule microarray, 635 nm fluorescence scan (AID 1110). The note with it: LEFTY2 binding, higher = more signal.
Assay [4] has as its target Calmodulin-1 (Homo sapiens) (UniProt P0DP23). The experiment in a line: CALM1 binders on microarrays, EGTA buffer, profiling panel, biochemical, small-molecule microarray, Cy5-labelled CALM1 (AID 1111).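 Also: labelled calmodulin applied in Tris saline Tween buffer holding calcium plus EGTA and DTT.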 As to conditions: Cy5-CALM1 binding fluorescence, higher = more signal.
Assay [5] shares this target. The experiment in a line: calcium-bound CALM1 binders on microarrays, profiling panel, artefact control for SMM control-protein annotation, biochemical, small-molecule microarray, Cy5-labelled CALM1, plus calcium (AID 1112).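 Also: score merges spot fluorescence with signal to noise from triplicate slides.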 As to conditions: Cy5-CALM1 binding fluorescence, higher = more signal.
Assay [6] is described as follows: small-molecule microarray binders of probe aWnt5a, primary screen, biochemical, biotinylated probe, 635/667 nm fluorescence (AID 1113).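 Also: score merges 667 nm fluorescence intensity with signal-to-noise per printed feature.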 As to conditions: higher = more signal.
Assay [7] can be described thus: small-molecule microarray binders of probe aShh, primary screen, biochemical, biotinylated probe, 635/667 nm fluorescence (AID 1114).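 Also: probe is biotin-labelled aShh protein from a stem cell growth factor screen; measures binding of labelled protein to compounds printed on the slide; score merges feature fluorescence at 667 nm with signal-to-noise.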 As to conditions: higher = more signal.
The nature of assay [8]: small-molecule microarray binders of probe aNog, primary screen, biochemical, biotinylated probe, 635/667 nm fluorescence (AID 1115).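 Also: probe is biotinylated aNog protein used at 0.15 µg/mL for 1 h at 4 C; z-score combines 667 nm fluorescence of each spot with its signal to noise.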 As to conditions: higher = more signal.
The target of assay [9] is Torsin-1A-interacting protein 1 (Homo sapiens) (UniProt Q5JTV8). The assay can be described thus: LAP1 binders from COS7 cell lysate, primary screen, small-molecule microarray, 635/667 nm fluorescence (AID 1116). The note with it: COS7-hLAP1 lysate binding, 635 nm fluorescence, higher = more signal.
The target in assay [10] is Alpha-bungarotoxin (Bungarus multicinctus) (UniProt P60615). The experiment in a line: alpha-bungarotoxin binders on microarray, profiling panel, artefact control for SMM control protein annotation, biochemical, small-molecule microarray, Alexa647 label, 635/667 nm fluorescence (AID 1117). The note with it: alpha-BTX-A647 binding fluorescence, higher = more signal.
The target of the next assay is Albumin (Bos taurus) (UniProt P02769). The experiment in a line: bovine serum albumin binders on microarray, profiling panel, artefact control for SMM control protein annotation, biochemical, small-molecule microarray, Alexa647 label, 635/667 nm fluorescence (AID 1118).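 Also: score merges 667 nm emission intensity and signal-to-noise per printed compound spot.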 As to conditions: BSA-A647 binding, fluorescence 635 nm, higher = more signal.
A short description of assay [11]: small-molecule microarray binders of probe aXIP, primary screen, biochemical, NeuroSMM set, 635/667 nm fluorescence (AID 1119).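 Also: probe is the protein aXip251-270 applied at 1 µg/mL to compound-printed slides; binding of probe to printed compounds measured as 667 nm fluorescence plus signal to noise.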 The note with it: higher = more signal, called active from +8 up or from −8 down.
Assay [12] can be described thus: small-molecule binders of probe aNOTCH3, primary screen, biochemical, small-molecule microarray, 635/667 nm fluorescence (AID 1120).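 Also: probe is a biotin-tagged antibody raised against NOTCH3 rather than NOTCH3 protein; score merges spot fluorescence near 667 nm with spot signal to noise.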 The note with it: higher = more signal.
Assay [13] can be described thus: small-molecule binders of probe aNOTCH2, primary screen, biochemical, small-molecule microarray, 635/667 nm fluorescence (AID 1121).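 Also: score merges feature fluorescence read at 667 nm with its signal to noise.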 The note with it: higher = more signal.
For assay [14], the target named is Carbonic anhydrase 2 (Homo sapiens) (UniProt P00918). The assay can be described thus: CAII small-molecule binders, profiling panel, biochemical, small-molecule microarray, Alexa647-labelled CAII (AID 1122). The note with it: CAII-A647 binding fluorescence, higher = more signal.
Assay [15] can be described thus: COS7 lysate on small-molecule microarray, probe aHis, 635 nm (AID 1123).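 Also: z-score combines 667nm fluorescence intensity with signal-to-noise per printed compound spot.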 The note with it: COS7 cell lysate, fluorescence, higher = more signal.
Assay [16] is described as follows: compound binding in COS7 lysate, probe aLAP1, primary screen, cell lysate, small-molecule microarray (AID 1124).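 Also: lysate comes from COS7 cells expressing LAP1 and is applied at 0.3 µg/mL; score merges spot fluorescence near 667 nm with signal-to-noise over triplicate slides.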 The note with it: probe aLAP1, fluorescence, higher = more signal.
The test system of another assay is Sam68 (KHDRBS1). The assay can be described thus: Sam68 small-molecule binders, primary screen, biochemical, small-molecule microarray, 635 nm fluorescence (AID 1125).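 Also: score merges 667 nm channel intensity with signal to noise over triplicate slides.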 As to conditions: small-molecule microarray binding, higher = more signal.
Assay [17] relates to Chordin-like protein 2 (CHRDL2). The assay can be described thus: CHRDL2 small-molecule binders, primary screen, biochemical, small-molecule microarray, 635 nm fluorescence (AID 1126).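 Also: printed compound slides probed with Chrdl2 protein at 4 µg/mL for 1 h at 4 C; score merges 667 nm emission intensity with signal to noise over three replicate slides.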 The note with it: small-molecule microarray binding, fluorescence 635 nm; higher = more signal.
The target in assay [18] is Concanavalin-A (Canavalia ensiformis) (UniProt P02866). The experiment in a line: ConA small-molecule binders, primary screen, artefact control for SMM control protein annotation, biochemical, small-molecule microarray, Alexa647 label, 635 nm (AID 1127).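 Also: z combines 667 nm emission intensity with signal-to-noise across three replicate slides.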 As to conditions: ConA-A647 binding fluorescence, higher = more signal.

Activity calls are given as the source filed them.

Chain of Torsin-1A-interacting protein 1 (Homo sapiens) (Q5JTV8 whole entry, looked up): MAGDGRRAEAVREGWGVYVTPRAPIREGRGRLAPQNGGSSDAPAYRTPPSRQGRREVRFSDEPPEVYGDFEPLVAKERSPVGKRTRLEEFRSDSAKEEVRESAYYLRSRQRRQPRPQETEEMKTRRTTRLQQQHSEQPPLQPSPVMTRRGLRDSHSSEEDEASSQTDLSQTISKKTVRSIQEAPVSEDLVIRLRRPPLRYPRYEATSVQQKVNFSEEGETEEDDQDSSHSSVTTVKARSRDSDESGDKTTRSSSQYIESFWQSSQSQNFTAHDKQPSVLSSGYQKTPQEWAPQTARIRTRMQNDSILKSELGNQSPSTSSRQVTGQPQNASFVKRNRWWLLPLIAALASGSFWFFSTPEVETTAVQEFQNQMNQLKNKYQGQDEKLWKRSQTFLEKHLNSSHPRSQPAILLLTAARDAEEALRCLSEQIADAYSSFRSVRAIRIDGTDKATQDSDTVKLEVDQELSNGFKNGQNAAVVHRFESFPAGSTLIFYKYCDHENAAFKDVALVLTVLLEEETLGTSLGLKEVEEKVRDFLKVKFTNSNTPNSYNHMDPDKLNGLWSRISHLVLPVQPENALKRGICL
Chain of Concanavalin-A (Canavalia ensiformis) (P02866 whole entry, looked up): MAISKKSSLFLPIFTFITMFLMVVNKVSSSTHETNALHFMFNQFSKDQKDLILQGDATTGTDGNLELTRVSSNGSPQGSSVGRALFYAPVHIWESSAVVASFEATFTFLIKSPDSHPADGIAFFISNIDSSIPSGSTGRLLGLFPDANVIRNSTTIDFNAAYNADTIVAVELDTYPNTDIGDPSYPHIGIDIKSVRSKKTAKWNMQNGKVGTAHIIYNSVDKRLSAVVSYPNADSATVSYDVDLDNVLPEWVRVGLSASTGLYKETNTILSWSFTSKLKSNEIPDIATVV
Chain of Left-right determination factor 2 (Homo sapiens) (O00292 whole entry, looked up): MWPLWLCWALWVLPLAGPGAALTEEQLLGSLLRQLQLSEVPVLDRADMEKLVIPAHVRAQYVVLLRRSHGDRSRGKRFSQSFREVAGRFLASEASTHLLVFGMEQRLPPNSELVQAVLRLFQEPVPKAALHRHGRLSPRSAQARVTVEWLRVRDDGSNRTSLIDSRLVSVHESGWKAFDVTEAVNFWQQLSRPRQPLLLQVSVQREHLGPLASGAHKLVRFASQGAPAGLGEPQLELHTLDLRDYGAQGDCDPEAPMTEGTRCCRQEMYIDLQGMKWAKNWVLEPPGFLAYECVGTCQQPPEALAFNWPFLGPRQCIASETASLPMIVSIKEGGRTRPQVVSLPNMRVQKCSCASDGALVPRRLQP
Chain of Albumin (Bos taurus) (P02769 whole entry, looked up): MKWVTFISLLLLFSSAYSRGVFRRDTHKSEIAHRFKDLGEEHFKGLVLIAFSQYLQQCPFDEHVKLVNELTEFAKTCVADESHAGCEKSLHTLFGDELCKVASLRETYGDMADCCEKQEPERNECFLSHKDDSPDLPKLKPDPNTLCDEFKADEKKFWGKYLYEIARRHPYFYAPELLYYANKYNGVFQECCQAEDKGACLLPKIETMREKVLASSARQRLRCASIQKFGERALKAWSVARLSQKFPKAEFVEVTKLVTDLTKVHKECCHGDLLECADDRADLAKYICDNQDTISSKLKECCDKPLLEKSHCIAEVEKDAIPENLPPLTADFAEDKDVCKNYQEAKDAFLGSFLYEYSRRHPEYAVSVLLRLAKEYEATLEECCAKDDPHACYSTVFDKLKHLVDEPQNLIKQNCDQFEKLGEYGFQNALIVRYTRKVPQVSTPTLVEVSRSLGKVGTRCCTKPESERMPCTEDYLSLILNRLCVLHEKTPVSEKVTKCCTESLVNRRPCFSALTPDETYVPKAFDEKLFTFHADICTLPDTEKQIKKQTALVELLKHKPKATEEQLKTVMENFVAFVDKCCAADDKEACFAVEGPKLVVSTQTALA
Chain of Alpha-bungarotoxin (Bungarus multicinctus) (P60615 whole entry, looked up): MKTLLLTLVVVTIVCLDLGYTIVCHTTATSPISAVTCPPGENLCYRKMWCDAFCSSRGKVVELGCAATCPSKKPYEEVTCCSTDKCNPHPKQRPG

Turning to `C=CCOC(=O)[C@H]1[C@@H]2C(=O)O[C@@H](c3ccccc3)[C@@H](c3ccccc3)N2[C@@H](c2ccc(OCCOC(=O)[C@H]3C[C@H]4C(=O)N[C@@H](CCCCNC(C)=O)C(=O)N4[C@H]3c3cccc(OCCO)c3)cc2)[C@]12C(=O)Nc1ccc(I)cc12`, the composite z-score in [1] was 1.42; in [3], 0.801; in assay [4], -0.0021; in assay [5] it was -0.451; in assay [6] it was 0.0825; in assay [7], -0.705. In addition, the composite z-score in assay [8] was -0.632; in [9], 0.339; in assay [10] it was 0.975; with Albumin (Bos taurus), -0.371; in assay [12], -0.366; in [13], -0.354. The composite z-score in [14] worked out at 0.605; in [15] it was 1.47; in assay [16] it was 0.353; with Sam68 (KHDRBS1), 1.25; in [17], 0.736; in assay [18], 1.12. The z-score in assay [2] is -1.21. Also, in assay [11], the composite Z-score is 1.97 (inactive).
With `O=C1OCCC/C=C\[C@H]2OC34C=CCN(c5ccc6ccccc6c5)C(=O)[C@H]3N(CCCO)C(=O)[C@@H]4C12` (stereo not given in full), the composite z-score is -0.148 in assay [1]; -0.548 in assay [3]; -0.371 in [4]; 0.0048 in [5]; -0.124 in [6]; 0.184 in [7]. The composite z-score is 0.0014 in assay [8]; -0.387 in assay [9]; -0.766 in [10]; -0.0327 with Albumin (Bos taurus); -0.299 in assay [12]; -0.111 in [13]. Besides, the composite z-score in assay [14] is 0.94; in assay [15], 0.325; in assay [16], 0.452; in the assay with Sam68 (KHDRBS1), 0.235; in assay [17], -1.08; in [18], -0.296. Moreover, the z-score in assay [2] is -0.0935. Also, the composite Z-score in assay [11] is -0.0549 (inactive).
For the compound `COCCOC(=O)N1C(=O)[C@@]2(c3cc(C#CC4=CCCCC4)ccc31)[C@H](c1ccc(O)cc1)N1[C@H](c3ccccc3)[C@H](c3ccccc3)OC(=O)[C@H]1[C@@H]2C(=O)NC[C@H](O)c1ccccc1`, the composite z-score was 1.39 in assay [1]; 0.623 in [3]; 0.713 in [4]; 0.135 in [5]; 0.0324 in assay [6]; 0.296 in [7]. Further, the composite z-score was -0.614 in assay [8]; 1.39 in assay [9]; 0.791 in [10]; 0.613 with Albumin (Bos taurus); 0.158 in [12]; -0.148 in [13]. The composite z-score turned out to be 0.27 in assay [14]; 1.68 in [15]; 1.02 in assay [16]; 1.3 in the assay on Sam68 (KHDRBS1); 0.642 in assay [17]; 0.935 in assay [18]. Further, the z-score in [2] is -1.66. The composite Z-score in assay [11] is 0.225 (inactive).
Turning to `COc1ccc([Si](C)(C)[C@H]2[C@H](CCO)O[C@@]3(C(=O)N(Cc4ccc(N5C(=O)c6ccccc6Oc6ccccc65)cc4)c4ccccc43)[C@@H]2C)cc1`, the composite z-score in [1] was -0.451; in [3] it was -0.804; in assay [4], 0.12; in [5] it was 0.908; in [6], -0.124; in assay [7], 0.0121. In addition, the composite z-score is 0.0078 in assay [8]; -0.438 in assay [9]; -0.516 in assay [10]; -0.0162 with Albumin (Bos taurus); -0.0212 in assay [12]; -0.204 in assay [13]. Moreover, the composite z-score in assay [14] is 0.0539; in [15] it was 0.648; in assay [16] it was -0.299; with Sam68 (KHDRBS1), -0.652; in [17], -0.348; in [18], -0.352. Also, the z-score in assay [2] was -4.8. Further, the composite Z-score in assay [11] is -0.291 (inactive).
Regarding `CCOC(=O)C[C@H]1[C@H](OC(=O)c2ccccc2-c2ccccc2)[C@@H](NC(=O)c2ccccc2)c2cc(OCCCO)ccc2N1C(=O)c1ccccc1`, the composite z-score in assay [1] is 0.374; in [3] it was 0.345; in assay [4] it was 0.114; in [5] it was 0.148; in assay [6], -0.0425; in assay [7] it was -0.0146. The composite z-score was -0.0926 in [8]; -0.244 in assay [9]; 0.0475 in assay [10]; 0.505 in the assay with Albumin (Bos taurus); -0.0647 in assay [12]; -0.019 in [13]. For the same compound, the composite z-score in assay [14] stood at 0.666; in assay [15], 0.677; in assay [16] it was 0.513; with Sam68 (KHDRBS1), 0.42; in assay [17] it was 0.116; in assay [18], 0.178. Moreover, the z-score in assay [2] is -0.843. In assay [11], the composite Z-score was -0.383 (inactive).
As to `O=c1cccc(-c2ccco2)o1`, the composite z-score is 0.582 in assay [1]; 0.758 in [3]; -0.221 in [4]; -1.23 in assay [5]; -0.0179 in [6]; 0.0952 in assay [7]. In addition, the composite z-score is -0.0563 in assay [8]; 0.18 in assay [9]; 0.738 in assay [10]; 0.167 in the assay with Albumin (Bos taurus); 0.0522 in assay [12]; -0.127 in assay [13]. The composite z-score in assay [14] is 0.25; in assay [15], 0.193; in [16], 0.462; in the assay on Sam68 (KHDRBS1), 0.969; in assay [17], 1.05; in assay [18], 0.495. Besides, the z-score in assay [2] was -0.574. The composite Z-score in assay [11] was 0.207 (inactive).

Source of the values: PubChem BioAssay.
